Assay [1] in a line: NCI Yeast Anticancer Drug Screen. Data for the rad50 strain (AID 155).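 Further: 0% = growth of vehicle-only cultures of the same strain.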 Conditions: S. cerevisiae rad50 strain growth inhibition, stronger effect = higher value. In outline: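 Yeast carrying a defined DNA repair defect were exposed to test compounds, and growth was compared with vehicle-treated controls to give percent inhibition.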
A short description of assay [2]: NCI Yeast Anticancer Drug Screen. Data for the mec2-1 strain (AID 157). As to conditions: S. cerevisiae mec2-1 strain, stronger effect = higher value. In outline: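 Growth inhibition is read against vehicle-treated controls after compound exposure of the mec2-1 yeast strain, which is defective in DNA damage repair or cell cycle control.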
The nature of assay [3]: NCI Yeast Anticancer Drug Screen. Data for the sgs1 mgt1 strain (AID 161).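 Further: 0% = growth of cultures given vehicle only.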 As to conditions: S. cerevisiae sgs1 mgt1 strain, stronger effect = higher value. In outline: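 Percent growth inhibition was derived by comparing compound-exposed mutant yeast with vehicle-exposed cultures. The strain carries alterations in DNA damage repair.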
Assay [4] can be described thus: NCI Yeast Anticancer Drug Screen. Data for the cln2 rad14 strain (AID 165).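 Further: 0% = growth equal to vehicle treated cultures.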 As to conditions: S. cerevisiae cln2 rad14 strain, stronger effect = higher value. In outline:
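Growth inhibition, relative to vehicle-treated controls, is the read-out. The test organism is a yeast strain with defined genetic alterations, cln2 rad14.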

A short description of assay [5]: NCI Yeast Anticancer Drug Screen. Data for the bub3 strain (AID 167). As to conditions: S. cerevisiae bub3 mutant strain, stronger effect = higher value. In outline: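 Compounds were applied to a genetically altered yeast strain carrying a cell-cycle control defect. Growth inhibition was scored against vehicle-treated controls.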
Assay [6] can be described thus: NCI Yeast Anticancer Drug Screen. Data for the mlh1 rad18 strain (AID 175). Conditions: S. cerevisiae mlh1 rad18 strain growth inhibition, stronger effect = higher value. In outline:
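Cells of a genetically altered yeast strain, deficient in DNA damage repair, were treated with compound. Their growth was then compared with that of vehicle-treated cultures to give inhibition.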

Where [7] appears, read: at 5.0 µM (retest, dose inferred, filed as 0.5).
The mark [8] stands for this setting: at 50.0 µM (retest, dose inferred, filed as 5.0).

Several values for one entry are separate records, joined by “and”; a condition that tells them apart may be missing. Equal values may be shown once. The panel holds about 79,000 compounds, 15% with a hit somewhere; the sample as a whole holds those more often. Some compounds were tested as several samples or in several runs, with calls that do not always agree. Activity calls are given as the source filed them. No stated cut-off is given here; in the data, active means growth inhibition above about 70%; inactive means the rest.

`C[C@@H]1CCC2[C@@H](C)[C@H](O[C@H]3O[C@@H]4O[C@@]5(C)CCC6[C@H](C)CCC([C@H]3C)[C@]64OO5)O[C@@H]3O[C@@]4(C)CCC1[C@@]23OO4` (some centres not stated): the growth inhibition was 92% (active) in assay [1] (setting [7]); 93% (active) in assay [1] (setting [8]); 90.2% (active) in assay [1] (at 50.0 µM); 95% (active) in assay [2] (setting [7]); 94% (active) in assay [2] (setting [8]); 91.6% (active) in assay [2] (at 50.0 µM). Besides, the growth inhibition in assay [3] (setting [7]) was 94% (active); in assay [3] (setting [8]), 95% (active); in assay [3] (at 50.0 µM) it was 92% (active); in assay [4] (setting [7]) it was 79% (active); in assay [4] (setting [8]), 93% (active); in assay [4] (at 50.0 µM) it was 89.7% (active). Also, the growth inhibition in assay [5] (setting [7]) is 92% (active); in assay [5] (setting [8]), 94% (active); in assay [5] (at 50.0 µM), 91.2% (active); in assay [6] (setting [7]) it was 93% (active); in assay [6] (setting [8]) it was 93% (active); in assay [6] (at 50.0 µM), 90.8% (active).

Take `CCC[CH2][Pb]([CH2]CCC)([O]C(C)=O)[O]C(C)=O`: the growth inhibition in assay [1] (setting [7]) was 99% (active); in assay [1] (setting [8]), 99% (active); in assay [1] (at 50.0 µM), 90% (active); in assay [2] (setting [7]) it was 63% (inactive); in assay [2] (setting [8]) it was 99% (active); in assay [2] (at 50.0 µM), 93.1% (active). The growth inhibition was 99% (active) in assay [3] (setting [7]); 94% (active) in assay [3] (setting [8]); 94% (active) in assay [3] (at 50.0 µM); 92% (active) in assay [4] (setting [7]); 98% (active) in assay [4] (setting [8]); 92.3% (active) in assay [4] (at 50.0 µM). The growth inhibition in assay [5] (setting [7]) was 99% (active); in assay [5] (setting [8]), 98% (active); in assay [5] (at 50.0 µM), 92.2% (active); in assay [6] (setting [7]), 100% (active); in assay [6] (setting [8]) it was 99% (active); in assay [6] (at 50.0 µM) it was 91.5% (active).

For `CCC1(O)C(=O)OCc2c1cc1n(c2=O)Cc2cc3ccc(C#N)cc3nc2-1` (configuration not stated), the growth inhibition in assay [1] (setting [7]) is 71% (active); in assay [1] (setting [8]), 57% (inactive); in assay [1] (at 50.0 µM), 51% (inactive); in assay [2] (setting [7]), 11% (inactive); in assay [2] (setting [8]), -6% (inactive); in assay [2] (at 50.0 µM), -20.8% (inactive). The growth inhibition in assay [3] (setting [7]) was 11% (inactive); in assay [3] (setting [8]), -132% (inactive); in assay [3] (at 50.0 µM), -30.6% (inactive); in assay [4] (setting [7]), 10% (inactive); in assay [4] (setting [8]), -5% (inactive); in assay [4] (at 50.0 µM) it was -16.7% (inactive). For the same compound, the growth inhibition in assay [5] (setting [7]) was -6% (inactive); in assay [5] (setting [8]), -63% (inactive); in assay [5] (at 50.0 µM), -4.05% (inactive); in assay [6] (setting [7]) it was 10% (inactive); in assay [6] (setting [8]) it was -9% (inactive); in assay [6] (at 50.0 µM) it was -15.6% (inactive).

For `CC(C)c1cccc(C(C)C)c1NC(=O)C(=O)CC(=O)CC(c1ccccc1)c1c(O)c2ccccc2oc1=O` (configuration not stated), the growth inhibition in assay [1] (setting [7]) is 8% (inactive); in assay [1] (setting [8]), 8% (inactive); in assay [1] (at 50.0 µM) it was 59.4% (inactive); in assay [2] (setting [7]), -12% (inactive); in assay [2] (setting [8]), -12% (inactive); in assay [2] (at 50.0 µM), 43% (inactive). Also, the growth inhibition was 11% (inactive) in assay [3] (setting [7]); 11% (inactive) in assay [3] (setting [8]); 71% (active) in assay [3] (at 50.0 µM); -2% (inactive) in assay [4] (setting [7]); -2% (inactive) in assay [4] (setting [8]); 55.2% (inactive) in assay [4] (at 50.0 µM). Moreover, the growth inhibition was -1% (inactive) in assay [5] (setting [7]); -1% (inactive) in assay [5] (setting [8]); 70.7% (active) in assay [5] (at 50.0 µM); 7% (inactive) in assay [6] (setting [7]); 7% (inactive) in assay [6] (setting [8]); 58.6% (inactive) in assay [6] (at 50.0 µM).

Turning to `CC(C)O.CC(C)O.OCCN(CCO)CCO.OCCN(CCO)CCO.[Ti+2]`, the growth inhibition in assay [1] (setting [7]) is 19% (inactive); in assay [1] (setting [8]) it was 36% (inactive); in assay [1] (at 50.0 µM) it was 60% (inactive); in assay [2] (setting [7]) it was 44% (inactive); in assay [2] (setting [8]), 96% (active); in assay [2] (at 50.0 µM), 31.6% (inactive). In addition, the growth inhibition was 11% (inactive) in assay [3] (setting [7]); 20% (inactive) in assay [3] (setting [8]); 52.9% (inactive) in assay [3] (at 50.0 µM); 34% (inactive) in assay [4] (setting [7]); 70% (active) in assay [4] (setting [8]); 4.3% (inactive) in assay [4] (at 50.0 µM). The growth inhibition in assay [5] (setting [7]) is 99% (active); in assay [5] (setting [8]), 99% (active); in assay [5] (at 50.0 µM) it was 39.2% (inactive); in assay [6] (setting [7]) it was 22% (inactive); in assay [6] (setting [8]), 39% (inactive); in assay [6] (at 50.0 µM), 44.2% (inactive).

As to `COc1cc(C2c3cc4c(cc3[C@@H](Nc3ccc(F)cc3)C3COC(=O)[C@H]23)OCO4)cc(OC)c1O` (some centres not stated), the growth inhibition in assay [1] (setting [7]) is 96% (active); in assay [1] (setting [8]) it was 96% (active); in assay [1] (at 50.0 µM) it was 85.3% (active); in assay [2] (setting [7]) it was 97% (active); in assay [2] (setting [8]), 98% (active); in assay [2] (at 50.0 µM), 91.2% (active). Further, the growth inhibition was 94% (active) in assay [3] (setting [7]); 99% (active) in assay [3] (setting [8]); 88.9% (active) in assay [3] (at 50.0 µM); 41% (inactive) in assay [4] (setting [7]); 99% (active) in assay [4] (setting [8]); 87.8% (active) in assay [4] (at 50.0 µM). For the same compound, the growth inhibition in assay [5] (setting [7]) is 99% (active); in assay [5] (setting [8]) it was 99% (active); in assay [5] (at 50.0 µM), 88.6% (active); in assay [6] (setting [7]) it was 95% (active); in assay [6] (setting [8]) it was 95% (active); in assay [6] (at 50.0 µM) it was 88.1% (active).

Consider `Nc1nc(CCl)cs1`, for which the growth inhibition in assay [1] (setting [7]) is -2% (inactive); in assay [1] (setting [8]), -5% (inactive); in assay [1] (at 50.0 µM), -2.05% (inactive) and -11.7% (inactive); in assay [2] (setting [7]) it was 0% (inactive); in assay [2] (setting [8]), -2% (inactive); in assay [2] (at 50.0 µM), -24.7% (inactive) and -9.55% (inactive). The growth inhibition was 1% (inactive) in assay [3] (setting [7]); -3% (inactive) in assay [3] (setting [8]); -17.6% (inactive) and -0.25% (inactive) in assay [3] (at 50.0 µM); -7% (inactive) in assay [4] (setting [7]); -8% (inactive) in assay [4] (setting [8]); 75.8% (active) and -22.8% (inactive) in assay [4] (at 50.0 µM). In addition, the growth inhibition in assay [5] (setting [7]) is -4% (inactive); in assay [5] (setting [8]) it was -7% (inactive); in assay [5] (at 50.0 µM), 52.4% (inactive) and 4.7% (inactive); in assay [6] (setting [7]) it was -2% (inactive); in assay [6] (setting [8]), -6% (inactive); in assay [6] (at 50.0 µM) it was 17.8% (inactive) and -17% (inactive).

Regarding `O=C(O)c1ccc(NP(=O)(O)Oc2ccccc2)cc1` (tested in a mixture with another compound), the growth inhibition in assay [1] (setting [7]) was 0% (inactive); in assay [1] (setting [8]), 8% (inactive); in assay [1] (at 50.0 µM) it was -2.15% (inactive); in assay [2] (setting [7]) it was -1% (inactive); in assay [2] (setting [8]), 3% (inactive); in assay [2] (at 50.0 µM), 3.45% (inactive). Also, the growth inhibition is -20% (inactive) in assay [3] (setting [7]); -8% (inactive) in assay [3] (setting [8]); 29.9% (inactive) in assay [3] (at 50.0 µM); -4% (inactive) in assay [4] (setting [7]); -6% (inactive) in assay [4] (setting [8]); -24.8% (inactive) in assay [4] (at 50.0 µM). Moreover, the growth inhibition in assay [5] (setting [7]) is -1% (inactive); in assay [5] (setting [8]) it was -1% (inactive); in assay [5] (at 50.0 µM), -7.8% (inactive); in assay [6] (setting [7]), 11% (inactive); in assay [6] (setting [8]), 16% (inactive); in assay [6] (at 50.0 µM), 15.2% (inactive).

Turning to `O=C(Nc1ccccc1)c1cc([N+](=O)[O-])ccc1O`, the growth inhibition is -1% (inactive) in assay [1] (setting [7]); 98% (active) in assay [1] (setting [8]); 95.7% (active) in assay [1] (at 50.0 µM); 0% (inactive) in assay [2] (setting [7]); 97% (active) in assay [2] (setting [8]); 92% (active) in assay [2] (at 50.0 µM). In addition, the growth inhibition in assay [3] (setting [7]) is 2% (inactive); in assay [3] (setting [8]), 95% (active); in assay [3] (at 50.0 µM) it was 62.5% (inactive); in assay [4] (setting [7]), -2% (inactive); in assay [4] (setting [8]), 86% (active); in assay [4] (at 50.0 µM), 32.5% (inactive). Besides, the growth inhibition is 0% (inactive) in assay [5] (setting [7]); 96% (active) in assay [5] (setting [8]); 90.5% (active) in assay [5] (at 50.0 µM); 12% (inactive) in assay [6] (setting [7]); 96% (active) in assay [6] (setting [8]); 97.5% (active) in assay [6] (at 50.0 µM).

These data come from PubChem BioAssay (NCI).
